Experimental data: PubChem BioAssay AID1903 (Southern Research Specialized Biocontainment Screening …, 2009)
Out of some 310,000 compounds screened, about 1,200 (0.39%) were called active. No rule for the calls is given here. Only a sample is shown. Entries with a potency or affinity are not part of this list.

Each compound was assayed against Large T antigen (Simian virus 40) (UniProt P03070) (assay: TAg ATPase/helicase activity blockers – biochemical (AID 1903)). Conditions: SV40 large T antigen ATPase/helicase inhibition assay; at 20 µM; stronger effect = higher value.
Chain of Large T antigen (Simian virus 40) (P03070 whole entry, looked up): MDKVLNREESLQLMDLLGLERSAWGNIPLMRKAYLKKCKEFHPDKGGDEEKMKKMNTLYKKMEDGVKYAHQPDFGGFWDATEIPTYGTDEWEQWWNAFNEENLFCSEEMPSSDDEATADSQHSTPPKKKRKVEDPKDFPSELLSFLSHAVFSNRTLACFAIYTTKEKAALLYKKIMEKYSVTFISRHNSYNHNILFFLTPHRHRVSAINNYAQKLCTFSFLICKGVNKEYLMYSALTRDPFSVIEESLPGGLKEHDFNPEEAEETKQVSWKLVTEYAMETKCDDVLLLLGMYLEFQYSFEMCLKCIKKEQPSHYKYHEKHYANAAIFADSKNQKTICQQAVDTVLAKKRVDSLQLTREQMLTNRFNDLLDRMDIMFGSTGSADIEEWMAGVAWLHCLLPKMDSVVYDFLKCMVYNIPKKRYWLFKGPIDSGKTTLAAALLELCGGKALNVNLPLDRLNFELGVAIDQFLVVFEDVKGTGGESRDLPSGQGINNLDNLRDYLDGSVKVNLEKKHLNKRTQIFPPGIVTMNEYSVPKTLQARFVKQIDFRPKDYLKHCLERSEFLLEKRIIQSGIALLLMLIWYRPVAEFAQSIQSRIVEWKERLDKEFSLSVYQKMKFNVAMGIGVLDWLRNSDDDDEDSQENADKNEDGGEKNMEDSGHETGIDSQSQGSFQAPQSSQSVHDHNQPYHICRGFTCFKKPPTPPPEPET

SMILES	inhibition
c1cc(CNc2ccc(N3CCOCC3)cc2)ccn1	1.95% (inactive)
CC(C)c1ccc(CNc2ccc(N3CCOCC3)cc2)cc1	9.24% (inactive)
COc1ccc(CCC(=O)Nc2ccc(N3CCOCC3)cc2)cc1	8.67% (inactive)
COc1ccc(OCC(=O)Nc2ccc(N3CCOCC3)cc2)cc1	12.4% (inactive)
COc1cccc2cc(C(=O)N(Cc3cccs3)CC3CCCO3)c(=O)oc12 (centres undefined)	5.05% (inactive)
CCn1cc(C2=NC(c3ccccc3)CO2)c2ccccc21 (centres undefined)	14.4% (inactive)
Cc1ccc(Sc2ncnc(N)c2[N+](=O)[O-])cc1	2.16% (inactive)
CSc1nc(Cl)cc(Nc2ccccc2N)n1	22% (inactive)
CNc1cc(Cl)nc(SC)n1	5.2% (inactive)
CCNC(=O)O/N=C1\CCCCC1c1ccc([N+](=O)[O-])cc1[N+](=O)[O-] (centres undefined)	11.8% (inactive)
N#C/C(=C\c1coc2ccccc2c1=O)C(N)=S	11.5% (inactive)
O=C1NN(c2ccccc2)C(=O)/C1=C\c1coc2ccc(O)cc2c1=O	51.3% (inactive)
COc1ccc(CCNC(=O)C/C(C)=N/NC(=O)C23CC4CC(CC(C4)C2)C3)cc1OC	5.44% (inactive)
COC(=O)C1=C(C)N(Cc2ccco2)C(=O)/C1=C\c1ccc([N+](=O)[O-])cc1	31.3% (inactive)
COC(=O)C1=C(C)N(Cc2ccco2)C(=O)/C1=C\c1ccc(N(C)C)cc1	3.05% (inactive)
COc1ccc(NC(=O)CC2C(=O)N(Cc3ccco3)C(=S)N2C(C)C)cc1 (centres undefined)	12% (inactive)
COc1ccc(-n2c(C)cc(/C=C3\SC(=S)N(Cc4ccco4)C3=O)c2C)cc1	2.87% (inactive)
COc1ccc(N2C(=O)CC(c3cc(OC)c(OC)c(OC)c3)CC2=O)cc1	8.69% (inactive)
COC(=O)c1nn(-c2nc(-c3ccc(OC)c(OC)c3)cc(C(F)(F)F)n2)cc1[N+](=O)[O-]	9.35% (inactive)
COC(=O)c1ccc(N2NC(=O)/C(=C/c3ccc(-c4ccc(Cl)c(C(=O)O)c4)o3)C2=O)cc1	37% (inactive)

SMILES	inhibition
N=C1/C(=C\c2ccc(-c3cccc(Cl)c3)o2)C(=O)N=C2SC=C(c3ccccc3)N12	7.39% (inactive)
O=C1NN(c2cccc(Br)c2)C(=O)/C1=C/c1ccc(-c2cc([N+](=O)[O-])ccc2O)o1	38.2% (inactive)
Cc1ccc(Sc2ccc(/C=C3/C(=O)NN(c4ccccc4)C3=O)o2)cc1	20.1% (inactive)
O=C1NN(c2ccccc2)C(=O)/C1=C/c1ccc(Sc2ccc(Cl)cc2)o1	11.2% (inactive)
N=C1/C(=C\c2ccc(-c3cc(Cl)cc(Cl)c3)o2)C(=O)N=C2SC=C(c3ccccc3)N12	-1.62% (inactive)
O=C1NN(c2ccc(Cl)c(Cl)c2)C(=O)/C1=C/c1ccc(-c2ccccc2C(=O)O)o1	28.4% (inactive)
COc1ccc(Sc2ccc(/C=C3\C(=O)NN(c4ccccc4)C3=O)o2)cc1	32.2% (inactive)
COc1ccccc1N1CCN(CC(O)c2ccccc2)CC1 (centres undefined)	-5.22% (inactive)
CC(=O)Nc1nc2ccc(S(=O)(=O)N3CCCCC3)cc2s1	11.1% (inactive)
CCSC1=NCCN1S(=O)(=O)c1ccc(NC(C)=O)cc1	4.92% (inactive)
CN(C(=O)c1ccc2c(c1)CCN2S(C)(=O)=O)c1ccccc1	-0.23% (inactive)
Cc1cc(C)c2c(=O)[nH]c(SCc3ccccc3C)nc2n1	1.53% (inactive)
CCC(=O)Oc1ccc(C(=O)Nc2cccc(NC(=O)c3ccco3)c2)cc1	-2.07% (inactive)
Cc1ccc(OCC(=O)Nc2ccc(F)cc2)c([N+](=O)[O-])n1	6.19% (inactive)
Cc1ccc(NC(=O)C2CCN(S(=O)(=O)c3cnc[nH]3)CC2)cc1C	12% (inactive)
COc1ccccc1OCC(=O)Nc1nonc1NC(=O)COc1ccccc1OC	11.7% (inactive)
CC(=O)Nc1ccc(N2CC(C)(C)C2=O)cc1	14.5% (inactive)
COc1ccc(F)cc1S(=O)(=O)N1CCCC(C)C1 (centres undefined)	4.43% (inactive)
OCCC1CN(Cc2cccc(C(F)(F)F)c2)CCN1Cc1ccccc1 (centres undefined)	5.73% (inactive)
O=Cc1ccc(-c2cccc(C(=O)O)c2)o1	8.85% (inactive)

SMILES	inhibition
O=C1NN(c2ccccc2)C(=O)/C1=C/c1ccc(Sc2cccc3ccccc23)o1	9.56% (inactive)
CCSc1ccccc1C(=O)N1CCN(c2ccccc2F)CC1	4.24% (inactive)
CC(C)c1ccc(C2/C(=C(\O)c3ccc4c(c3)OCCO4)C(=O)C(=O)N2CCN2CCOCC2)cc1 (centres undefined)	10.8% (inactive)
N#C/C(=C\c1ccncc1)c1nc2ccccc2[nH]1	-51.6% (inactive)
Cc1ccc2nc(/C(C#N)=C/c3ccc(O)c(O)c3)[nH]c2c1	36.8% (inactive)
Cn1c(CSCc2ccc(F)cc2)nnc1SCC(=O)N1CCN(c2ccccc2)CC1	29.3% (inactive)
CC1=CN2C(=NC(=O)CC2(C)C(=O)N(CC(=O)NC2CCCC2)Cc2ccccc2)C=C1 (centres undefined)	3.88% (inactive)
CCCc1cc(=O)[nH]c(Nc2ccc(Cl)cc2)n1	16.6% (inactive)
Oc1ccc(Nc2nc(-c3ccc4ccccc4c3)cs2)cc1	35.8% (inactive)
COc1c(CC=C(C)C)c(O)cc2oc(=O)c3c4ccc(O)cc4oc3c12	21.6% (inactive)
Cc1c(O)c2ccccc2oc1=O	8.49% (inactive)
O=C1C=C(NC2CC2)C2(CCCCC2)O1	6.12% (inactive)
C=CCN1C(=O)C2C3C=CC(C2C1=O)C1C2C(=O)N(CC=C)C(=O)C2C31 (centres undefined)	0.93% (inactive)
Cc1oc2c(C)c(O)ccc2c(=O)c1-c1cnn(-c2ccccc2)c1	12.9% (inactive)
Cc1oc2cc(O)ccc2c(=O)c1-c1cnn(-c2ccccc2)c1	1.6% (inactive)
CC(C)N1C(=O)CCC1C(=O)NCc1ccco1 (centres undefined)	10.9% (inactive)
CCOC(=O)C1=C(CC)Nc2ccccc2N=C1NC(=O)Cn1cnc2ccccc2c1=O	-2.64% (inactive)
S=C(NCC1CCCO1)N1CCN(c2ccccc2)CC1 (centres undefined)	8.18% (inactive)
CC(C)(C)OC(=O)NCCCC[C@H](NC(=O)c1nc[nH]c1C(=O)NC1CCN(C(=O)OC(C)(C)C)CC1)C(=O)OC(C)(C)C	3.23% (inactive)
